# Records with an inconclusive call do not appear. Unmarked numbers belong to inactive results. The source made the active and inactive calls. Calls follow the shape of the dose curve; as a rule, active = well fitted cell-killing curve with a large enough effect; inconclusive = small, poorly fitted or top-dose-only effect, or effect the other way; inactive = flat fitted curve, though single readings scatter. Where a SMILES comes first, the peptide text is derived from it. Bridges are numbered along the chain shown (N, C = ends). [ ]: non-standard residue; d: D form. The star is where a group is joined. X1 = CCC(C)C(N)C1=NC(C(=O)*)CS1; dOrn = NCCC[C@@H](N)C(=O)O
# Test system: Hek293T
# Test: Primary qHTS to identify gynecologic anti-cancer compounds using libraries of approved drugs and bioactive compounds (AID 1345084); also: nearly all actives have a fitted effect of over 55% in size
# Settings: Gynecologic cancer cell panel viability, ATPlite luminescence, 48 h, control line for the selectivity index; series mostly up to 57.5 µM; activity change, negative = cytotoxicity: at the top concentration
# Procedure, shortened: (§1)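 Cells, 1,000 per well, were allowed to settle for 16 h at 37 C before compound addition. Five concentrations were tested for 48 h, and viability was read by ATPlite luminescence after 15 min at room temperature.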
# % is scaled to controls: 0 for no effect and ±100 for the full control effect.
Structure (SMILES),"activity change, negative = cytotoxicity",Potency
COc1c(OC2OC(CO)C(O)C(O)C2O)ccc(O)c1C(=O)OCc1ccccc1O[C@@H]1O[C@H](CO)[C@@H](O)[C@H](O)[C@H]1O (some centres undefined),4.39% [at 25.3 µM],–
CC1CCC2(C)C(CC(O)C(O)C23CO3)C1(C)CCC1=CC(=O)OC1O (centres undefined),0.44% [at 38.5 µM],–
CCC(C)C(N)C1=NC(C(=O)N[C@@H](CC(C)C)C(=O)N[C@H](CCC(=O)O)C(=O)N[C@H](C(=O)N[C@H]2CCCCNC(=O)[C@H](CC(N)=O)NC(=O)[C@@H](CC(=O)O)NC(=O)[C@H](Cc3cnc[nH]3)NC(=O)[C@@H](Cc3ccccc3)NC(=O)[C@H]([C@@H](C)CC)NC(=O)[C@@H](CCCN)NC2=O)[C@@H](C)CC)CS1 (some centres undefined) (X1-L[dE]IK[dOrn]I[dF]H[dD]N; lactam 4-C),–,inactive
C[C@@]12C[C@]3(O)O[C@H](O1)[C@]1(COC(=O)c4ccccc4)[C@H]3C[C@@]12O[C@@H]1O[C@H](COC(=O)c2ccccc2)[C@@H](O)[C@H](O)[C@H]1O,1.69% [at 25.3 µM],–
C=CC1C(O[C@@H]2O[C@H](CO)[C@@H](O)[C@H](O)[C@H]2O)OC=C(C(=O)OC)C1Cc1nccc2c1[nH]c1ccccc12 (some centres undefined),-4.98% [at 25.3 µM],–
Cc1c(-c2ccnn2C)cc(C(=O)NCc2ccc(S(C)(=O)=O)cn2)c(=O)n1-c1cccc(C(F)(F)F)c1,–,inactive
CCOc1ccc(C(Nc2ccccn2)c2ccc3ccc(C)nc3c2O)cc1C (centres undefined),-0.0625%,–
CC(=O)c1c(O)cc2c(c1C)C(=O)CC(O)C2 (centres undefined),5.66%,–
O=C(/C=C/c1ccc(O)cc1)OCC1=CC2OC(=O)C3=CO[C@@H](O[C@@H]4O[C@H](CO)[C@@H](O)[C@H](O)[C@H]4O)[C@H]1[C@@H]32 (some centres undefined),0.14% [at 25.3 µM],–
CCC1CC2C(C)=CC3CCCCC3C2(C)C2(OC(=O)C(C)(O)OC2=O)O1 (centres undefined),0.652% [at 38.5 µM],–
CC12CCC3C(C)(C)C(O)CCC3(C)C1Cc1c(oc(C(=O)O)cc1=O)O2 (centres undefined),-0.076% [at 38.5 µM],–

# Test system: JEG-3
# Test: as above
# Settings: Gynecologic cancer cell panel viability, ATPlite luminescence, 48 h; series mostly up to 57.5 µM; activity change, negative = cytotoxicity: at the top concentration
# Procedure, shortened: as §1
row,Structure (SMILES),"activity change, negative = cytotoxicity"
1,OC[C@H]1O[C@@H](OC(CCCCc2ccc(O)cc2)CCc2ccc(O)cc2)[C@H](O[C@@H]2OC[C@](O)(CO)[C@H]2O)[C@@H](O)[C@@H]1O (some centres undefined),-8.7% [at 25.3 µM]
2,C=C(C)[C@H]1C[C@@H](O)C(=C)CC[C@@H](O)C(=C)[C@@H](O)C1,11.3%
3,CN1C(=O)c2ccccc2NC(=O)[C@]12O[C@@H]2c1cccc(O)c1,3.96%
4,C=C1C(=O)O[C@H]2[C@H]1[C@@H](OC(=O)C(C)CO)C[C@@]1(C)[C@H](O)CCC(=O)[C@H]21 (some centres undefined),-0.59% [at 38.5 µM]
5,N[C@@H](CC(=O)N1CCn2c(nnc2C(F)(F)F)C1)Cc1[nH]nc2c(F)c(F)ccc12,20.8%
6,CC1=CC(=O)CC(C)(C)C1(O)CCC(C)O (centres undefined),-15.7%
7,O=C(O)Cc1nn(Cc2nc3cc(C(F)(F)F)ccc3s2)c(=O)c2nccnc12,0.0327%
8,CCOC(=O)[C@H](CCc1ccccc1)CC1(C(=O)N[C@H]2CCc3ccccc3N(CC(=O)O)C2=O)CCCC1,2.1%
9,COc1cc(/C=C/C(=O)OC2[C@H](O)CC(O)(C(=O)O)C[C@H]2O)ccc1O (some centres undefined),10.8% [at 38.5 µM]
10,Cn1ccnc1CCOC(c1cc2nccc(C(=O)O)c2[nH]1)c1ccccc1Cl (centres undefined),6.26%
11,C/C=C(\C)C(=O)O[C@H]1[C@H](O)[C@]2(COC(C)=O)[C@H](O)C[C@]3(C)C(=CCC4[C@@]5(C)CC[C@H](O[C@@H]6O[C@H](C(=O)O)[C@@H](O[C@@H]7O[C@H](CO)[C@@H](O)[C@H](O)[C@H]7O)[C@H](O)[C@H]6O[C@@H]6O[C@H](CO)[C@@H](O)[C@H](O)[C@H]6O)[C@](C)(CO)C5CC[C@]43C)[C@@H]2CC1(C)C (some centres undefined),-4.88% [at 11.6 µM]
12,CC1=CCC2C(C)(CO)CCCC2(CO)C1CO (centres undefined),-1.42%
13,COc1cccc2c1CCC[C@H]2CN(C)CCc1ccc2ccoc2c1,-4.84%
14,COC(=O)CC1(O)C(=O)Nc2ccccc21 (centres undefined),4.59%
15,C=C1CCC2C(C)(C)C(O)CCC2(C)C1CCC(C)CCOC(=O)CCC(=O)O (centres undefined),0.678% [at 25.3 µM]
16,CC(=O)O[C@H]1C[C@@H]2[C@]3(CC[C@]4(C)[C@@H](C5(C)CCC(C(C)(C)O)O5)[C@@H](O)C[C@@]24C)C[C@@]32CC[C@H](O[C@@H]3OC[C@@H](O)[C@H](O)[C@H]3O)C(C)(C)[C@H]12 (some centres undefined),-5.58% [at 25.3 µM]
17,CCCCS(=O)(=O)Nc1ncnc(OCCOc2ncc(Br)cn2)c1-c1ccc(Br)cc1,16.5%
18,C[C@@H]1O[C@@H](O[C@H]2[C@H](OC(=O)C34CCC(C)(C)CC3C3=CCC5C6(C)CC(O)C(O[C@@H]7O[C@H](CO)[C@@H](O)[C@H](O)[C@H]7O)C(C)(C(=O)O)C6CCC5(C)C3(CO)CC4)O[C@H](C)[C@H](O)[C@@H]2O)[C@H](O)[C@H](O)[C@H]1O[C@@H]1OC[C@@H](O)[C@H](O)[C@H]1O (some centres undefined),4.58% [at 11.6 µM]

# — PubChem BioAssay (NCATS)
